TGFb SMAD3 inh – blocks TGF-b signaling. HepG2 CAGA-GFP TGF-b/SMAD3 reporter, GFP fluorescence, 18 h; TGF-beta stimulated, 500 pg/mL final. Potency, µM (series often up to 46.1 µM), actives largely listed as inhibitors. 1.2% of 410,000 active. AID 588855; note: nearly all actives have a fitted effect of over 65% in size
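Cell-based qHTS in HEPG2 carrying a CAGA-GFP Smad reporter; compounds added before 500 pg/mL final TGF-beta, 18 h incubation at 37 degrees C, GFP fluorescence quantified per cell by imaging cytometry.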
DT40 TDP1 no CPT – qHTS for Inhibitors of human tyrosyl-DNA phosphodiesterase 1 (TDP1): qHTS in cells in absence of CPT. DT40 Tdp1-/- hTDP1 cells, no CPT, ATP luminescence, 48 h. Potency, µM (titrated, usually from 46.2 µM), most hits filed as inhibitors. 15% of 420,000 active; note: nearly all actives have a fitted effect of over 55% in size
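Cells were dispensed at 400 per well, compounds added by pin tool, plates incubated ≥48 hr at 37 °C, then CellTiter-Glo added for 30 min at room temperature before luminescence reading. Line: DT40 Tdp1-/- complemented with hTDP1; camptothecin omitted.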
TDP1 cell CPT – DT40-hTDP1 cell growth loss with CPT; chicken DT40 Tdp1-/-;hTDP1 cells + 20 nM CPT, ATP luminescence, 48 h; Potency, µM (titrated, usually from 46.2 µM), actives largely listed as inhibitors; 12% of 420,000 active; AID 686979; note: nearly all actives have a fitted effect of over 55% in size
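Chicken DT40 Tdp1-/- cells complemented with human TDP1, 400 cells/well, exposed to compounds plus 20 nM camptothecin for at least 48 h at 37 C; viability read as ATP content by CellTiter-Glo luminescence.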
ATXN2 expr inh – reduces ATXN2 reporter expression in HEK-293 cells. Potency, µM (doses to about 57 µM), most hits filed as inhibitors. 0.72% of 360,000 active. HEK-293 ATXN2-luciferase reporter, luminescence, 24 h; note: nearly all actives have a fitted effect of over 55% in size
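qHTS (up to 57 uM final) was run with 24 h compound exposure of reporter cells at 37 °C. Each well was multiplexed: SteadyGlo luminescence measured ATXN2-luciferase expression after a fluorogenic Gly-Phe-AFC viability readout (25 uM final).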
ATXN viability – viability counter-screen for ATXN expression inhibitors; S2 cells (HEK-293 line with an ATXN2-luciferase reporter) viability, CellTiter-Fluor protease fluorescence, 24 h; Potency, µM (series often up to 56.7 µM), hits mostly cytotoxic; 0.49% of 400,000 active; note: nearly all actives have a fitted effect of over 40% in size
HepG2 tox – counter-screen for TGF-b inhibitors: cytotoxicity in HepG2 cells; HepG2 CAGA-GFP viability, ATP luminescence, 18 h; Potency, µM (top dose mostly 46.1 µM), hits mostly cytotoxic; 0.76% of 410,000 active; AID 588856
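HepG2 CAGA-GFP cells (1000/well, DMEM with 1% FBS) received compound, then TGF-beta at 500 pg/mL final, and were incubated 18 hours at 37 degrees C. Viability was read by CellTiter-Glo luminescence. Media-only wells were set as complete cell-killing and DMSO as no toxicity.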
Large screens that a line does not name were inactive. Compounds with a hit are over-represented: about 17% of the library has one in this group of screens. Calls come from the whole dose curve; as a rule, active = well fitted curve in the direction sought with a large enough effect; inconclusive = small, poorly fitted or top-dose-only effect, or another doubt; inactive = no such curve, though single readings can be large; an effect the other way counts as inactive or inconclusive.

COc1ccc(C(=O)N/C(=C\c2cn(S(=O)(=O)N(C)C)c3ccccc23)C(=O)NC(C)C)cc1	none
COc1ccccc1CNC(=O)c1cccc(S(=O)(=O)N2CCN(c3ccc(F)cc3)CC2)c1	TGFb SMAD3 inh inconclusive, DT40 TDP1 no CPT 12µM, TDP1 cell CPT inconclusive (no result: ATXN2 expr inh)
CCCN(CCC)CCCNC(=O)c1cc2c(=O)n(CC)c3ccccc3c2s1	DT40 TDP1 no CPT inconclusive, TDP1 cell CPT inconclusive (no result: ATXN viability)
CC1Nc2ncnc(N3CCN(c4ccccc4)CC3)c2N(Cc2ccccc2)C1=O (stereo not given)	DT40 TDP1 no CPT 16µM, TDP1 cell CPT inconclusive
Cn1c(=O)[nH]c(=O)c2c1nc1n2CC(O)CN1c1ccccc1 (stereo not given)	none
O=C(Nc1ccc(F)cc1)C1CCN(S(=O)(=O)c2ccc3c(c2)CCCN3C(=O)C2CCC2)CC1	DT40 TDP1 no CPT 8.2µM, TDP1 cell CPT 18µM, ATXN2 expr inh inconclusive
CC1(C)C(=O)N(CC(=O)Nc2ccc(OC(F)(F)F)cc2)c2ccccc21	TGFb SMAD3 inh inconclusive, DT40 TDP1 no CPT inconclusive, ATXN2 expr inh inconclusive, ATXN viability inconclusive
Cc1cccc(C)c1Nc1c(-c2cccs2)nc2ncccn12	DT40 TDP1 no CPT inconclusive, TDP1 cell CPT 21µM
Cc1cc(C)nc(-n2nc(C)cc2NC(=O)CN2CCCC2)n1	none (no result: ATXN2 expr inh)
O=C(CSc1ccc(-c2ccccn2)nn1)Nc1ccc(F)c(F)c1	TGFb SMAD3 inh inconclusive, DT40 TDP1 no CPT 21µM, TDP1 cell CPT 21µM, ATXN2 expr inh inconclusive, ATXN viability inconclusive
CCOC(=O)c1ccc(NC(=O)c2c(C)oc3nc(C)nc(N4CCCC4)c23)cc1	DT40 TDP1 no CPT inconclusive, TDP1 cell CPT inconclusive (no result: ATXN2 expr inh, ATXN viability)
CCOc1ccccc1N(CC(=O)Nc1cccnc1)S(C)(=O)=O	ATXN2 expr inh inconclusive, ATXN viability inconclusive
CCn1c(SCC(=O)NCc2ccco2)nnc1-c1cccc(N(C)C)c1	DT40 TDP1 no CPT inconclusive (no result: ATXN2 expr inh, ATXN viability)
CC(C)(C)OC(=O)C[C@H]1C/C=C\C[C@@H](CC(=O)NCCO)C(=O)NC[C@@H](c2ccccc2)OC1=O	none
CCOC(=O)C1Nc2ccccc2C2C(O)C(O)CC12 (stereo not given)	TGFb SMAD3 inh inconclusive, DT40 TDP1 no CPT inconclusive, TDP1 cell CPT 29µM, ATXN viability inconclusive
COc1cccc(OC2(C)CCN(Cc3cccn3-c3nccs3)C2)c1 (stereo not given)	TGFb SMAD3 inh inconclusive, DT40 TDP1 no CPT 21µM, TDP1 cell CPT 23µM, ATXN viability inconclusive
Cc1cc(C(=O)CN2C(=O)NC(CCS(C)(=O)=O)C2=O)c(C)n1C1CC1 (stereo not given)	DT40 TDP1 no CPT 5.8µM, TDP1 cell CPT 18µM
CCn1c(=O)c2cc(C(=O)NCCCOC)sc2c2ccccc21	DT40 TDP1 no CPT 10µM, TDP1 cell CPT 18µM
CCN(CC)C(=O)Cc1cn(C)c2ccccc12	none
COC(=O)[C@H](C)NS(=O)(=O)C1CC1	none (no result: ATXN2 expr inh, ATXN viability)
CCOC(=O)N1C(=O)[C@](c2ccc(Cl)cc2)(C(C)C)N1C(=O)OCC	TGFb SMAD3 inh inconclusive, DT40 TDP1 no CPT 14.6µM, TDP1 cell CPT 18.4µM, ATXN2 expr inh inconclusive, ATXN viability inconclusive, HepG2 tox 10µM
COc1ccc(OC)c(C2C(C(=O)N3CCCCC3)=C(C)Nc3nc4ccccc4n32)c1 (stereo not given)	none
CC1C(C)N(C(=O)CCCl)c2ccccc2N1C(=O)CCCl (stereo not given)	none
O=C1C=C(Nc2cccnc2)c2ccccc2C1=O	TGFb SMAD3 inh 3.5µM, DT40 TDP1 no CPT 7.3µM, TDP1 cell CPT 7.3µM, ATXN2 expr inh inconclusive, HepG2 tox 4.5µM (no result: ATXN viability)
CN(c1ccc(F)cc1)S(=O)(=O)c1ccc(Cl)c(C(=O)NC2(C)CCS(=O)(=O)C2)c1 (stereo not given)	DT40 TDP1 no CPT inconclusive (no result: ATXN2 expr inh)
CCc1nc2ccc(C(=O)NCc3cc(OC)ccc3OC)cc2nc1CC	DT40 TDP1 no CPT inconclusive, TDP1 cell CPT 16.4µM (no result: ATXN2 expr inh, ATXN viability)

Screening data from PubChem.
